# Bioassay records as filed in PubChem BioAssay.
# cytoskel mod: modifiers of F-actin cytoskeleton organization, primary screen, imaging, HUVEC, phalloidin staining, high-content imaging; HUVEC TNFa F-actin phalloidin imaging; inhibition, % at 2 µM; hit rate 0.18% among 91,000;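 active = inhibition above the batch mean plus 3 SD and confirmed as a hit by visual image inspection, cut at about 30% in these data, passing the limit was not always enough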
# E-sel TNF inh: E-selectin induction blockers in HUVEC – imaging, immunofluorescence, high content, primary screen; inhibition, % at 2 µM; HUVEC TNFa-induced E-selectin immunofluorescence; hit rate 0.71% among 120,000;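 active = inhibition above the batch mean plus 3 SD, and confirmed as a hit on visual image review, cut at about 43% in these data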;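 note: 0% = TNF-stimulated DMSO wells and 100% = unstimulated control wells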
# HUVEC tox TNFa: cytotoxicity in TNFa-stimulated HUVEC, primary screen, cytotoxicity control for VCAM1 expression modulator project, imaging, Hoechst nuclei count; HUVEC TNFalpha-stimulated, Hoechst cell count; cell count reduction, % at 2 µM; hit rate 0.17% among 93,000; AID 848, 2007;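 active = cell count reduction exceeding the screen mean by over 5 SD, scaled to untreated wells per plate, cut at about 78% in these data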;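 note: cells counted after 24 h of TNF alpha exposure following the 1 h pretreatment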
# VCAM1 TNFa inh: inhibitors of TNFa-induced VCAM1 expression, primary screen, imaging, HUVEC, TNFa stimulus, immunofluorescence | HUVEC TNFa-induced VCAM-1 immunofluorescence, high-content imaging | inhibition, % at 2 µM | hit rate 0.48% among 95,000 | AID 802, 2007;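 active = inhibition above the batch mean plus 3 SD, with images confirmed as a hit by eye, cut at about 37% in these data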;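 note: 0% = TNF-stimulated DMSO wells and 100% = unstimulated control wells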
# PLAP activator: PLAP enzyme activators, biochemical, luminescence, HTS; activation fold at 20 µM; hit rate 1.2% among 96,000; purified PLAP enzyme, luminescent substrate read-out; stronger effect = higher value; Alkaline phosphatase, placental type (Homo sapiens), P05187; in the data active = activation fold above about 2
# Target sequence (P05187 whole entry, looked up): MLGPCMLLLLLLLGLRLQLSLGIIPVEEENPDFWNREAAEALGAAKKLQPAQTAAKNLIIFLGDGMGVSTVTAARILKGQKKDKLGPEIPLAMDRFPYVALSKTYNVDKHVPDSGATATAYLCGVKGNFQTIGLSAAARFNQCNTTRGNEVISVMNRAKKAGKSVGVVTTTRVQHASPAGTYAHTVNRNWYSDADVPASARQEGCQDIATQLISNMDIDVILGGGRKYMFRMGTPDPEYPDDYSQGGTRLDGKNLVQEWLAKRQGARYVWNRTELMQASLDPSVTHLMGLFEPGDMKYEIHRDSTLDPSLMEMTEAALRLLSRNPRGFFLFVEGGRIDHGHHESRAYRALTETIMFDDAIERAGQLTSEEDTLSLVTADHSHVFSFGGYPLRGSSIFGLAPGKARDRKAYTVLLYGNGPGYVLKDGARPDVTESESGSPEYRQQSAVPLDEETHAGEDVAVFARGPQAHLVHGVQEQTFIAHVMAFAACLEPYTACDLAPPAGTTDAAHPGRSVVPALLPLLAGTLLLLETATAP
# * hit, by the source's call; nt = no result given. Rows were chosen to be rich in hits. Some 2% of all compounds tested hit in one or more screens of this group.
SMILES,cytoskel mod,E-sel TNF inh,HUVEC tox TNFa,VCAM1 TNFa inh,PLAP activator
Cc1c(S(=O)(=O)N2CCN(C(c3ccccc3)c3ccccc3)CC2)c(=O)n(C)c(=O)n1C,0,-12,-22,5,1.2
COc1ccc(C(=O)N/C(=C/c2ccco2)C(=O)NC2CCS(=O)(=O)C2)cc1 (centres undefined),nt,5,nt,nt,nt
COc1ccc(-c2nn(-c3ccccc3)cc2C(=O)NCCCn2ccnc2)cc1,-11,nt,-1,-3,2.6*
COc1ccccc1CCn1cnc2c3cc(C)ccc3n(C)c2c1=O,-7,nt,-36,-10,0.7
COc1cc2[nH]c(-c3ccc(C)cc3)cc(=O)c2cc1OC,nt,-16,nt,nt,nt
CCOC(=O)c1ccccc1-n1c(C)cc(C2N=C(N)Nc3nc4ccccc4n32)c1C (centres undefined),14,19,-8,2,2.5*
Nc1nnc(-c2cc3c(ccc4ccccc43)oc2=O)s1,nt,1,nt,nt,nt
COc1ccc(NC(=S)NNC(=O)Cn2nc([N+](=O)[O-])cc2C)cc1,4,-34,5,10,2.2*
CCOc1ccc(S(=O)(=O)N2CCN(c3ccccc3OC)CC2)c2cccnc12,4,nt,-31,-4,1.4
COCCN(C(=O)CSc1nnc(Nc2ccccc2F)s1)c1c(N)n(Cc2ccccc2)c(=O)[nH]c1=O,-4,nt,-18,10,2.2*
CCN1C(=O)c2cccc3c(S(=O)(=O)NCc4ccccn4)ccc1c23,31*,14,-14,-5,1.1
CCn1cc(S(=O)(=O)CC(=O)Nc2cc(C)ccc2C)c2ccccc21,8,62*,-3,26,1.5
COc1cccc(N2CCN(c3ncnc4c3[nH]c3ccc(F)cc34)CC2C)c1 (centres undefined),0,97*,26,52*,1.1
COc1ccc(-c2nc(CNS(=O)(=O)c3cc(OC)ccc3OC)cs2)cc1,nt,-19,nt,nt,1.4
CC1C(C(=O)Nc2ccccc2)CCCC1(C)C(=O)O (centres undefined),-16,23,15,5,1.1
CC(C)C(=O)N(c1ccc(F)cc1)C1C=CS(=O)(=O)C1 (centres undefined),10,82*,-18,-10,0.9
CCOC(=O)c1cnn(-c2ccc(Cl)cc2)c1C1CCN(C(=O)OC(C)(C)C)CC1,6,10,2,5,2.3*
Cc1sc(-c2ccncc2)nc1OC(=O)c1ccccc1,nt,-5,-13,-12,1.3
CCc1c(C)c(C#N)c2nc3ccccc3n2c1-n1nc(C)cc1C,nt,21,nt,nt,nt
CCCCOc1ccc2ccccc2c1C=O,9,52*,-20,7,1.2
Clc1ccc(Nc2ccc(-n3ccnc3)nn2)cc1Cl,5,65*,-21,17,0.8
Cc1ccc(C(c2nnnn2CCC(C)C)N2CCN(C)CC2)cc1 (centres undefined),18,1,-6,-13,1.4
Cc1ccccc1NC1=C/C(=N\S(=O)(=O)c2cccs2)c2ccccc2C1=O,-2,76*,32,86*,1.1
CCOC(=O)C1=C(C)N(C)C(=O)NC1c1cc2c(cc1[N+](=O)[O-])OCO2 (centres undefined),nt,7,nt,nt,nt
O=S(=O)(Nc1ncn[nH]1)c1ccc(Cl)cc1,-2,18,-2,-9,1.2
SMILES,cytoskel mod,E-sel TNF inh,HUVEC tox TNFa,VCAM1 TNFa inh,PLAP activator
COc1ccc(/C(O)=C2/C(=O)C(=O)N(c3ncccn3)C2c2ccc(C(C)(C)C)cc2)cc1 (centres undefined),nt,-7,nt,nt,nt
O=[N+]([O-])c1ccc(COc2cccc(CNc3ccc(Br)cc3)c2)cc1,nt,-19,nt,nt,nt
COc1cc(C(=O)N2CCN(c3cc(Cl)ccc3Cl)CC2)cc(OC)c1OC,6,nt,70,58*,1.5
COc1ccc2cc(CCNC(=O)C(C)C)c(=O)[nH]c2c1,nt,96*,nt,nt,0.9
CC(=O)C1=C(C)NC(SCc2ccc(C#N)cc2)=C(C#N)C1c1ccco1 (centres undefined),nt,36,nt,nt,nt
O=C(Nc1ccccc1)N(CCc1ccncc1)C1CCCCC1,8,98*,-13,2,nt
NS(=O)(=O)c1ccc(CCNC(=O)c2ccc(S(=O)(=O)N3CCCCC3)cc2)cc1,16,nt,-18,-21,2*
c1ccc2c(-c3[nH]ncc3CNCCCn3ncc4ccccc43)cccc2c1,nt,-5,nt,nt,nt
N=C1C(c2nc3ccccc3[nH]2)=C(O)CN1c1ccc(CC(=O)O)cc1,1,6,2,16,2.6*
CCOc1ccc(C2C(C#N)=C(N)SC(N)=C2C#N)cc1OCC,nt,nt,nt,nt,2.6*
CCOc1ccc(S(=O)(=O)Nc2nc3ccccc3nc2Nc2ccc(N3CCOCC3)cc2)cc1,nt,34,nt,nt,nt
C(=C\CSc1ncn[nH]1)/CSc1ncn[nH]1,17,7,-34,-5,2.7*
CCOC(=O)C1CCN(C(=O)CNC(=O)OC(C)(C)C)CC1,20,-51,-18,-4,1.1
COc1cc(C2C3=C(Nc4ncnn42)c2ccccc2CC3)cc(OC)c1OC (centres undefined),-10,nt,59,88*,1.1
CCOC(=O)c1ccc(NC(=O)Cn2ncc(Cl)c(Cl)c2=O)cc1,nt,100*,nt,nt,nt
CCC(C)c1ccccc1OCCCCN1CCCC1 (centres undefined),nt,64*,nt,nt,nt
O=c1cc(C(Cl)(Cl)Cl)oc2c1ccc1ccccc12,-10,12,30,80*,0.8
CCn1c(SCC(=O)N2c3ccccc3Sc3ccc(Cl)cc32)nc2c1c(=O)n(C)c(=O)n2C,5,-1,nt,-24,nt
CSc1nc(-c2ccccc2)nn1C(=O)c1ccc(Cl)cc1,2,-9,-6,14,0.9
Nc1c(C(=O)NC2CCCC2)c2nc3ccccc3nc2n1N,47*,nt,-4,9,1
CCc1nnc(NC(=O)CN2CCN(c3nc(-c4ccccc4)cs3)CC2)s1,-29,nt,-3,20,2.1*
O=C(Cn1nc([N+](=O)[O-])nc1Br)NC(c1ccccc1)c1ccccc1,nt,36,nt,nt,nt
CCOC(=O)c1ccc(N2CCN(C(C)=O)CC2)c(NC(=O)c2cccnc2)c1,nt,2,nt,nt,nt
COC(=O)c1ccccc1NC(=O)CSc1n[nH]c(C)n1,-6,3,-12,12,nt
Cc1cc(NC(=O)CSc2nnc(-c3ccncc3)n2N)ccc1Br,10,-15,8,28,0.9
SMILES,cytoskel mod,E-sel TNF inh,HUVEC tox TNFa,VCAM1 TNFa inh,PLAP activator
N=c1sccn1CC(=O)Nc1cc(Cl)ccc1[N+](=O)[O-],nt,-8,nt,nt,nt
COc1cc(CN2CCNC(=O)C2CC(=O)O)cc(OC)c1 (centres undefined),nt,5,nt,nt,nt
COc1ccccc1NC(=O)c1cc(Cl)ccc1NC(=O)c1ccco1,-1,21,-3,0,1
COc1ccc(NC(=O)CCNS(=O)(=O)c2ccc3c(c2)CCC(=O)N3)cc1,-24,nt,2,0,0.8
CC(Oc1cc(Cl)ccc1Cl)C(=O)N/N=C\c1ccnn1C (centres undefined),nt,-7,nt,nt,nt
Cc1nnsc1C(=O)NC(C)C12CC3CC(CC(C3)C1)C2 (centres undefined),21,-6,-8,5,1
O=C(CN1CCCCC1)Nc1nnc(-c2ccc([N+](=O)[O-])cc2)s1,2,7,-19,0,1.2
CC1C2=C(CCCC2=O)N(c2cccc3ccccc23)C2=C1C(=O)CCC2,3,2,-2,23,nt
